Holding throughout (assay): DAPPL (digital affinity profiling via proximity ligation, sequencing); 10 mM Tris-HCl pH 7.5, 50 mM NaCl, 1 mM DTT, 4% glycerol, room temperature, 30 min; GST-TFs on glutathione beads, 16-mer random dsDNA library, 0.1% formaldehyde crosslink after washing; high values mean tight binding
One assay concerns the target T1, ELK1 (Homo sapiens, UniProt P19419 1-428).
T1 sequence: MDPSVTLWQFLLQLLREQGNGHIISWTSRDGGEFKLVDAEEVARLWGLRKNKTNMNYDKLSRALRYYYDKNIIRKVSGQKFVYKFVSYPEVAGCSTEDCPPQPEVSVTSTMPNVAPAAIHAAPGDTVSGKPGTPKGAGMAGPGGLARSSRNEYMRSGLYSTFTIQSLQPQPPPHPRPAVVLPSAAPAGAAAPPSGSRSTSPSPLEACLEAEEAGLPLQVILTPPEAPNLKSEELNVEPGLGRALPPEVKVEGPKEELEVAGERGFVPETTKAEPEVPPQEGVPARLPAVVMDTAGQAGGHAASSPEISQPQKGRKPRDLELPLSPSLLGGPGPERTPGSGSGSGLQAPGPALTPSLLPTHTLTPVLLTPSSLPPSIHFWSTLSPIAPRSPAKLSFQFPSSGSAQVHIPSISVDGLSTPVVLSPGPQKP
The note with it: protein: recombinant; tags: N-terminal GST; dsDNA, one strand shown. In short, it runs like this:
(§1)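 Human transcription factors fused to GST were expressed in yeast, captured on glutathione beads, given DNA barcodes and pooled with a GST-only negative control. Pools were incubated with 200 nmole of a 16-mer random double-stranded DNA library in Tris/NaCl/DTT/glycerol buffer at room temperature for 30 min. They were then washed, crosslinked with 0.1% formaldehyde, proximity-ligated (BsaI/T4 ligase, 1 h, 37 °C), PCR-amplified and sequenced on an Illumina NextSeq500. Binding signal is each 6-mer's read frequency for a factor divided by its frequency for the GST control.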

A further assay deals with T2, GABPA (Homo sapiens, UniProt Q06546 1-454).
T2 sequence: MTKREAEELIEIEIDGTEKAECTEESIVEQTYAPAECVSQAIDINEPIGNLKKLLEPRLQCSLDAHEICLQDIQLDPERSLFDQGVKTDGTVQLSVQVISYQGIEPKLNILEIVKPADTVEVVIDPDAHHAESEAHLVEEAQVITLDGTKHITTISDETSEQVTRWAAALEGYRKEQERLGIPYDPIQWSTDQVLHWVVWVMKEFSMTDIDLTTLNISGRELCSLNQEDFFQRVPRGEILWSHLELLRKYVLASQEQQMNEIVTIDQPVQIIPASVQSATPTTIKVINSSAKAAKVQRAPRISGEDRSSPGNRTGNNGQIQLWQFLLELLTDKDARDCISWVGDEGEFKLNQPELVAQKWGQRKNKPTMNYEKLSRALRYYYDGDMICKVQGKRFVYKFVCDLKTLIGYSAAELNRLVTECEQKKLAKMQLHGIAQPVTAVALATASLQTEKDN
Conditions: protein: recombinant; tags: N-terminal GST; dsDNA, one strand shown. The essentials: as §1

The target of another assay is ELF1 (Homo sapiens, UniProt P32519 1-619). Conditions: protein: recombinant; tags: N-terminal GST; dsDNA, one strand shown. The essentials: as §1
In another assay the target is T3, EHF (Homo sapiens, UniProt Q9NZC4 1-300).
T3 sequence: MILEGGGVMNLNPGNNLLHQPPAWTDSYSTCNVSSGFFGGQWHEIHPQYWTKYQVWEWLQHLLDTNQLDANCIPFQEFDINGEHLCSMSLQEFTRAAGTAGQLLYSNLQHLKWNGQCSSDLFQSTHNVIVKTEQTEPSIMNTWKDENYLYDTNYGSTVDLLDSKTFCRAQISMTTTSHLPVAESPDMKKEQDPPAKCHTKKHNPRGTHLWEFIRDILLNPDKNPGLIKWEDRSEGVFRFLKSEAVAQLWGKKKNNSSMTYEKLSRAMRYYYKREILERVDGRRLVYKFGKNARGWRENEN
The note with it: protein: recombinant; tags: N-terminal GST; dsDNA, one strand shown. The essentials:
as §1

A further assay concerns the target SPIB (Homo sapiens, UniProt Q01892 1-262). The note with it: protein: recombinant; tags: N-terminal GST; dsDNA, one strand shown. In short, it runs like this:
as §1

The target of the next assay is T4, ELK3 (Homo sapiens, UniProt P41970 1-407).
T4 sequence: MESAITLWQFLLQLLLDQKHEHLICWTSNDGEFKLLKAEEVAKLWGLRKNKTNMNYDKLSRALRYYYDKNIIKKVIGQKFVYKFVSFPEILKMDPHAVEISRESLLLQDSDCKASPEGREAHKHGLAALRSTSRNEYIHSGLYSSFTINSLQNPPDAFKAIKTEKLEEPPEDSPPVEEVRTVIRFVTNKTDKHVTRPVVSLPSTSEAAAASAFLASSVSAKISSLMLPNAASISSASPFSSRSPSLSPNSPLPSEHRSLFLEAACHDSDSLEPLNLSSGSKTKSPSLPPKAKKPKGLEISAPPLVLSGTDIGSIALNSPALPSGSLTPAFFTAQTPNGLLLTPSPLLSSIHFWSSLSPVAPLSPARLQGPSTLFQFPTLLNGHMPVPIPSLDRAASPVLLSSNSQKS
Conditions: protein: recombinant; tags: N-terminal GST; dsDNA, one strand shown. The essentials:
as §1

In another assay the target is HSF1 (Homo sapiens, UniProt Q00613 1-529). Conditions: protein: recombinant; tags: N-terminal GST; chain copies: 3; dsDNA, one strand shown. The essentials:
as §1

In the next assay the target is T5, SPIC (Homo sapiens, UniProt Q8N5J4 1-248).
T5 sequence: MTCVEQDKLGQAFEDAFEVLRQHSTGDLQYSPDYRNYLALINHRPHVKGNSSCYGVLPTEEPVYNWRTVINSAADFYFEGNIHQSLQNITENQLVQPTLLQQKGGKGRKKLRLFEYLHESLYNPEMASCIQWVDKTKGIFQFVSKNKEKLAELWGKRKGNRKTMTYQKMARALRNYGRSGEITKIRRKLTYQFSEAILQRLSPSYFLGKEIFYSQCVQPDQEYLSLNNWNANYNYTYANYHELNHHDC
Conditions: protein: recombinant; tags: N-terminal GST; dsDNA, one strand shown. In short, it runs like this: as §1

In a further assay the target is ELF4 (Homo sapiens, UniProt Q99607 1-663). The note with it: protein: recombinant; tags: N-terminal GST; dsDNA, one strand shown. In short, it runs like this:
as §1

The next assay deals with T6, ELF3 (Homo sapiens, UniProt P78545 1-371).
T6 sequence: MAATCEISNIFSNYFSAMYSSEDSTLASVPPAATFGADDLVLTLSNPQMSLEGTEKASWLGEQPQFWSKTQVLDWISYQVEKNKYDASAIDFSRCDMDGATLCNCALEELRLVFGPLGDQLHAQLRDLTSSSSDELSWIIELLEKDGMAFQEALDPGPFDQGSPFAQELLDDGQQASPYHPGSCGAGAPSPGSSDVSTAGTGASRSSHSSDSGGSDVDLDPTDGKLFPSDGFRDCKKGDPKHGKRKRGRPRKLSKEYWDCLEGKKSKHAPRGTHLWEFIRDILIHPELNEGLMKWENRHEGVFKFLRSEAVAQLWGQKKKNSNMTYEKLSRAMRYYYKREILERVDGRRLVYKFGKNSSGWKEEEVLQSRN
Conditions: protein: recombinant; tags: N-terminal GST; dsDNA, one strand shown. In short, it runs like this:
as §1

The target in another assay is T7, ERF (Homo sapiens, UniProt P50548 1-548).
T7 sequence: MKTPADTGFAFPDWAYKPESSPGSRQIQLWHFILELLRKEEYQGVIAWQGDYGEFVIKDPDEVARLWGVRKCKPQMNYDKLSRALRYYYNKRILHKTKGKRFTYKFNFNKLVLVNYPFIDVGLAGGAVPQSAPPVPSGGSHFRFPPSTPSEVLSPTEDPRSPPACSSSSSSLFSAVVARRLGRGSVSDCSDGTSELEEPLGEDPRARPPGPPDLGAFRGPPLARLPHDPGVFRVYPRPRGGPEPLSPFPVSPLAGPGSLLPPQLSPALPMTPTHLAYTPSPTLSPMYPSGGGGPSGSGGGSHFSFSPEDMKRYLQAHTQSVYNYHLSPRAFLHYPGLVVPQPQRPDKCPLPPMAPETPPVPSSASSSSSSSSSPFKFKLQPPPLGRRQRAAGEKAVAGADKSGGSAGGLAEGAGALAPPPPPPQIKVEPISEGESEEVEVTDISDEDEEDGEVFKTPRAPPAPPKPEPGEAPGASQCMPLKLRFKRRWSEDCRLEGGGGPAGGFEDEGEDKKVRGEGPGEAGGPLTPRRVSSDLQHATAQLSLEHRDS
Conditions: protein: recombinant; tags: N-terminal GST; dsDNA, one strand shown. In short, it runs like this:
as §1

ELF1, sequence (P32519 whole entry): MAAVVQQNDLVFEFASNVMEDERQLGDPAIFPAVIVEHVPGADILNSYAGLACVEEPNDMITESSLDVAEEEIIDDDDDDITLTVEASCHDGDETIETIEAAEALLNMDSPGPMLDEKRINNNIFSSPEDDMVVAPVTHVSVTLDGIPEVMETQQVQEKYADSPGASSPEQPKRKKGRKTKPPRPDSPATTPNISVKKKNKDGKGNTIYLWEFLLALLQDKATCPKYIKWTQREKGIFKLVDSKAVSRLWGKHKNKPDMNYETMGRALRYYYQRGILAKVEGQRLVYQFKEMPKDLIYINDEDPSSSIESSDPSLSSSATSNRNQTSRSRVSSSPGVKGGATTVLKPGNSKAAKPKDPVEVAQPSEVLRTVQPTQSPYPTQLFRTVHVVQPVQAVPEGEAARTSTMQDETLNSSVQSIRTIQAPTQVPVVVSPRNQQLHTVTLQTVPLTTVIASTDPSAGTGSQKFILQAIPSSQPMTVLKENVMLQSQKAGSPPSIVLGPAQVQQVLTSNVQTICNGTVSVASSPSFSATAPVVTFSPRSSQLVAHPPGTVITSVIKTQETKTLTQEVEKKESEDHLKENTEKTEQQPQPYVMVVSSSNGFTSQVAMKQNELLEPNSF
ELF4, sequence (Q99607 whole entry): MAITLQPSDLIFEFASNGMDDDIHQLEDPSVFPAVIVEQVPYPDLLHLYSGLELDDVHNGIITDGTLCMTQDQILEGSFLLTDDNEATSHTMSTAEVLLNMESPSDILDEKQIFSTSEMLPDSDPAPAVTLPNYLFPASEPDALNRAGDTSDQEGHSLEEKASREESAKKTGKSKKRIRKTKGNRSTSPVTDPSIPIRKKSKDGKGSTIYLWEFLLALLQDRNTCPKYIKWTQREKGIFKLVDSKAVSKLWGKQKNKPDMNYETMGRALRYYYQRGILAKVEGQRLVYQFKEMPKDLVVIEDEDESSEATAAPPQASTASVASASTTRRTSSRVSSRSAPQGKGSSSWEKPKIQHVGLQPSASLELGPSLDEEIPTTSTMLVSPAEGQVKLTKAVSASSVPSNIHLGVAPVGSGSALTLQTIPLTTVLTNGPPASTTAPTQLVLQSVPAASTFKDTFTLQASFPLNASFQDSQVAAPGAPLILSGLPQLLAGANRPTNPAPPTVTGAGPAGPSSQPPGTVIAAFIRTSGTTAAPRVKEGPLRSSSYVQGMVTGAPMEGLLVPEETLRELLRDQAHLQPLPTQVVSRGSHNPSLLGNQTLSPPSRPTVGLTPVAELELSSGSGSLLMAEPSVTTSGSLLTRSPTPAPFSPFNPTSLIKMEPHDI
SPIB, sequence (Q01892 whole entry): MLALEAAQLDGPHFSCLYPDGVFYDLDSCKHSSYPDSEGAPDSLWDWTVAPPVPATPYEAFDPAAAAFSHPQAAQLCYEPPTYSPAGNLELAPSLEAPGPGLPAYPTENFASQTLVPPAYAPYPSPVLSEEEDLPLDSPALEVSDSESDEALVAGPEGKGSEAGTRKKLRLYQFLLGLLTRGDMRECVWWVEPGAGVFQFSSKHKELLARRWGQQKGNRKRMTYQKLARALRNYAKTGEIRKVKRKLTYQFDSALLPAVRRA
HSF1, sequence (Q00613 whole entry): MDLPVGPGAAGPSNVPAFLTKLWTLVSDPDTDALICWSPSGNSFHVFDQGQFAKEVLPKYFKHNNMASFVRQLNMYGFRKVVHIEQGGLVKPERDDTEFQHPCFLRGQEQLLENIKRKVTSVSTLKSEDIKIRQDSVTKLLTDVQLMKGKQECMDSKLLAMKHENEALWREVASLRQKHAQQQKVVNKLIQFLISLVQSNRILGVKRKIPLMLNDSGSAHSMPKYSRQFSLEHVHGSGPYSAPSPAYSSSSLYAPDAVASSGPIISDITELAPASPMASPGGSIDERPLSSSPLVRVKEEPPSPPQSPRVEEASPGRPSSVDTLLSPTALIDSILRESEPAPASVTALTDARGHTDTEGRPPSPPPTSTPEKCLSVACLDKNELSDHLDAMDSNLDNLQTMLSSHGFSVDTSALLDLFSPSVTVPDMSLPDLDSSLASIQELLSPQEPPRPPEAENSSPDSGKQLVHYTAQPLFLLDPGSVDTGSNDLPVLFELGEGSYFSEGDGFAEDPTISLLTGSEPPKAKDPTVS

As to GCCGAA, the binding signal with ELK1 is 1 fold enrichment (6-mer frequency, TF over GST control); in the assay with GABPA, 1.02 fold enrichment (6-mer frequency, TF over GST control); with ELF1, 1.01 fold enrichment (6-mer frequency, TF over GST control); in the assay with EHF it was 1.03 fold enrichment (6-mer frequency, TF over GST control); with SPIB it was 1.02 fold enrichment (6-mer frequency, TF over GST control); in the assay with ELK3, 1.06 fold enrichment (6-mer frequency, TF over GST control). The binding signal with HSF1 is 1.14 fold enrichment (6-mer frequency, TF over GST control); with SPIC, 1.09 fold enrichment (6-mer frequency, TF over GST control); with ELF4, 1.06 fold enrichment (6-mer frequency, TF over GST control); with ELF3, 1.02 fold enrichment (6-mer frequency, TF over GST control); with ERF it was 1.05 fold enrichment (6-mer frequency, TF over GST control).

The values above are taken from article PMC7862700, “An all-to-all approach to the identification of sequence-specific readers for epigenetic DNA modifications on cytosine”.
